Measurements published in PubChem BioAssay (Tox21).
Records with an inconclusive call do not appear. Where a call stands in place of a potency, no number is given. Unmarked numbers belong to inactive results. Active and inactive are the calls of the source. Calls follow the shape of the dose curve; as a rule, active = well fitted inhibition curve with a large enough effect in the repeat runs; inconclusive = weak or mixed curves, or effect the other way; inactive = no such curve, though single readings can be large or run the other way.

What follows are compounds tested against Nuclear receptor ROR-gamma (Homo sapiens) (UniProt P51449) (assay: qHTS assay to identify small molecule antagonists of the retinoid-related orphan receptor gamma (ROR-gamma) signaling pathway (AID 1159521; also: nearly all actives have a fitted effect of over 50% in size; as to activity change, negative = inhibition: top concentration of the series differs between compounds)). Details: Tet-on RORgamma CHO cells, RORE-luciferase, 16 h; series mostly up to 92.4 µM.
From the text: U.S. Tox21 Program National Center for Advancing Translational Sciences [NCATS] NIH Chemical Genomics Center [NCGC] U.S. Environmental Protection Agency [EPA] National Institutes of Environmental Health Sciences [NIEHS] National Toxicology Program [NTP] U.S. Food and Drug Administration [FDA] Tox21 Assay Overview: Nuclear steroid hormone receptors are involved in many biological processes including inflammatory responses, cell proliferation, and apoptosis. Environmental factors or compounds disrupting these nuclear receptor pathways and gene expression may promote susceptibility to immunotoxicants and autoimmune diseases. One important group of these expression factors are the retinoid-related orphan receptors. To assess compounds that may interfere with the retinoid-related orphan receptor gamma (ROR-gamma) transcription factor, a cell-based luciferase assay was used. The CHO cell-based assay utilizes a TET-inducible ROR expression factor and ROR response element-LUC reporter gene. Reporter gene activity was induced using Doxycycline Hyclate and measured after 16 hr incubation. Tet-on ROR gamma CHO cells were used to screen against the Tox21 10K compound library for ROR gamma antagonists by quantification of decreased reporter gene activity in terms of decreased luminescence.
Tox21 Assay Protocol Summary: Tet-on ROR gamma CHO cells were dispensed at 1,000 cells in 4 uL of culture medium per well into white wall/solid bottom 1536-well plates using a Multidrop Combi (Thermo Scientific, Waltham, MA) dispenser. Following incubation at 37 C and 5% CO2 for 4 hr, 23 nL of compounds dissolved in DMSO, positive controls or DMSO only were transferred by a Pintool station (Kalypsys, San Diego, CA) and after 2 hr incubation at 37 C, one ul of 1 uM (final concentration) of Doxycycline Hyclate was added to all the wells by using a Flying Reagent Dispenser (FRD) (Aurora Discovery, San Diego, CA). After 16 hr incubation at 37 C and 5% CO2, 5 uL of ONE-Glo reagent (Promega Corporation, Madison, WI) was added to each assay plate using FRD. After 30 min incubation at room temperature, luminescence was quantified on a ViewLux plate reader (Perkin Elmer, Waltham, MA).
Potency is read from the fitted curve at half-maximal effect.

For `Cc1c(Cl)c(=O)oc2cc(O)ccc12`, which Potency is on record?
Its Potency is “inactive”.

How did the Potency turn out when `CN[C@H]1CC[C@@H](c2ccc(Cl)c(Cl)c2)c2ccc(S(N)(=O)=O)cc21` was run?
Its Potency is 54.5 µM (active).

How did the activity change, negative = inhibition turn out when `C=C[Si](C)(C)Cl` was run?
Its activity change, negative = inhibition is -27.2% [at 8.39 µM].

`CC(c1cc(C(C)(C)C)cc(C(C)(C)C)c1O)c1cc(C(C)(C)C)cc(C(C)(C)C)c1O` was tested. Which Potency did it give?
Its Potency is 19.3 µM (active).

`Cc1cccc2c1ccc1ccccc12` was tested. Which Potency did it give?
The Potency was “inactive”.

Which Potency does the source give for `COc1ccc(OC)c(N=Nc2c(O)ccc3ccccc23)c1` here?
The Potency was “inactive”.

`COc1cc([C@@H]2c3cc4c(cc3[C@@H](O[C@@H]3O[C@@H]5CO[C@@H](C)O[C@H]5[C@H](O)[C@H]3O)[C@H]3COC(=O)[C@H]23)OCO4)cc(OC)c1O` was tested. Which Potency did it give?
Its Potency is 27 µM (active).

For `Nc1cccnc1N`, which Potency is on record?
Its Potency is “inactive”.

With `CCOc1nc(F)cc2nc(S(=O)(=O)Nc3c(Cl)cccc3C(=O)OC)nn12` as the compound, how does the Potency read?
Its Potency is “inactive”.

How did the Potency turn out when `CC1=C(/C=C/C(C)=C/C=C/C(C)=C\C(=O)O)C(C)(C)CCC1` was run?
The Potency was “inactive”.

For `CC(=O)CC(N)=O`, which Potency is on record?
The Potency was “inactive”.

Which Potency does the source give for `O=[N+]([O-])c1ccc(O)c2ncccc12` here?
The Potency was 29.8 µM (active).

How did the Potency turn out when `O=C(c1ccccc1)c1ccc(Cl)cc1` was run?
The Potency was 68.6 µM (active).

With `C/C(=C\c1ccc(C(=O)O)cc1)c1ccc2c(c1)C(C)(C)CCC2(C)C` as the compound, how does the Potency read?
The Potency was “inactive”.

`O=C(O)CN(CCCN(CC(=O)O)CC(=O)O)CC(=O)O` was tested. Which activity change, negative = inhibition did it give?
Its activity change, negative = inhibition is -18.7% [at 19 µM].

For `c1ccc2occc2c1`, which Potency is on record?
The Potency was “inactive”.

How did the Potency turn out when `CC(=O)Nc1ccc(N=Nc2cc(C)ccc2O)cc1` was run?
The Potency was “inactive”.

For `O=C1C=CC(=O)N1c1cccc(N2C(=O)C=CC2=O)c1`, which Potency is on record?
Its Potency is 3.86 µM (active).

How did the Potency turn out when `O=C1CCCCCCCCCCCCCC1` was run?
Its Potency is “inactive”.

How did the Potency turn out when `C=C(C)C1CCC(C)CC1O` (stereo not given) was run?
Its Potency is “inactive”.

Which Potency does the source give for `Cc1ccc(N=Nc2c(O)ccc3ccccc23)c(C)c1` here?
The Potency was “inactive”.

With `CCCCC/C=C\C=C\C(=O)OCC` as the compound, how does the Potency read?
Its Potency is 56.8 µM (active).

With `C1=CCCC1` as the compound, how does the Potency read?
The Potency was “inactive”.

`CC(C)(c1ccc(Oc2ccc(N)cc2)cc1)c1ccc(Oc2ccc(N)cc2)cc1` was tested. Which Potency did it give?
Its Potency is 61.1 µM (active).

`CCN(CC)c1ccc2c(c1)Oc1cc(N(CC)CC)ccc1C21OC(=O)c2ccccc21` was tested. Which Potency did it give?
The Potency was “inactive”.

How did the Potency turn out when `C=C(C)CCO` was run?
The Potency was “inactive”.

With `Oc1ccc(C2(c3ccc(O)c(C4CCCCC4)c3)CCCCC2)cc1C1CCCCC1` as the compound, how does the Potency read?
Its Potency is 17.2 µM (active).

How did the Potency turn out when `Cc1ccc2n[nH]nc2c1` was run?
The Potency was “inactive”.

With `CCN(CC)c1ccc(N=Nc2ccccc2)cc1` as the compound, how does the Potency read?
Its Potency is “inactive”.

`CCCCCN=C(N)N/N=C/c1c[nH]c2ccc(OC)cc12` was tested. Which Potency did it give?
Its Potency is 33.5 µM (active).

Which Potency does the source give for `CC(O)(c1ccc(Cl)cc1)c1ccc(Cl)cc1` here?
The Potency was “inactive”.

For `Cc1cc(C)c(O)c(C(C)(C)C)c1`, which Potency is on record?
The Potency was “inactive”.

With `C=Cc1ccncc1` as the compound, how does the Potency read?
Its Potency is “inactive”.

How did the Potency turn out when `CCOC(=O)[C@H](C)O` was run?
The Potency was “inactive”.

For `c1ccc(C[P+](c2ccccc2)(c2ccccc2)c2ccccc2)cc1`, which Potency is on record?
Its Potency is 24.3 µM (active).

`C[C@H]1O[C@@H](O[C@H]2CC[C@@]3(C)[C@H](CC[C@@H]4[C@@H]3C[C@@H](O)[C@]3(C)[C@@H](C5=CC(=O)OC5)CC[C@]43O)C2)C[C@H](O)[C@@H]1O[C@H]1C[C@H](O)[C@H](O[C@H]2C[C@H](O)[C@H](O[C@@H]3O[C@H](CO)[C@@H](O)[C@H](O)[C@H]3O)[C@@H](C)O2)[C@@H](C)O1` was tested. Which Potency did it give?
Its Potency is “inactive”.

`CC(C)(C)c1cc(CCC(=O)OCCSCCOC(=O)CCc2cc(C(C)(C)C)c(O)c(C(C)(C)C)c2)cc(C(C)(C)C)c1O` was tested. Which Potency did it give?
The Potency was “inactive”.

Which Potency does the source give for `Nc1cc([N+](=O)[O-])ccc1Cl` here?
The Potency was “inactive”.

With `COc1cc(OC)nc(NC(=O)NS(=O)(=O)Nc2ccccc2C(=O)N(C)C)n1` as the compound, how does the Potency read?
The Potency was “inactive”.

Which Potency does the source give for `C=C1CC[C@H]2O[C@]2(C)CC[C@@H]2[C@@H]1CC2(C)C` here?
The Potency was “inactive”.
